# A number with no mark means an inactive call. Results filed as inconclusive are left out. Where a call stands in place of a potency, no number is given. Active and inactive are the calls of the source. Unless noted, calls come from the whole dose curve; as a rule, active = well fitted curve in the direction sought with a large enough effect; inconclusive = small, poorly fitted or top-dose-only effect, or another doubt; inactive = no such curve, though single readings can be large; an effect the other way counts as inactive or inconclusive.
# How the values were obtained:
# [1] = target: Luciferin 4-monooxygenase (Photinus pyralis) (UniProt P08659); experiment: Biochemical firefly luciferase enzyme assay for NPC (AID 624030); note: nearly all actives have a fitted effect of over 70% in size; note: potency is the fitted concentration of half-maximal effect
# Summary of the method: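 Purified P. pyralis luciferase at 10 nM in 50 mM Tris Acetate (final), luminescence read within 5 minutes of enzyme addition to compounds. Activity normalised to PTC124 versus DMSO; concentration-response curves classed by r2, magnitude and activity.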
# [2] = target: Thyroid hormone receptor beta (Homo sapiens) (UniProt P10828); experiment: qHTS assay for small molecule antagonists of thyroid hormone receptor beta signaling (AID 588547; active = well fitted inhibition curve with a large enough effect in the signal ratio, with a control signal flat, not every such curve was filed as active; the % refers to the signal ratio; note: potency is the fitted concentration of half-maximal effect;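 for activity change % (negative = inhibition): cells stimulated with 0.4 nM T3 agonist during compound exposure; series mostly up to about 77 µM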); conditions: TR-UAS-bla HEK293, beta-lactamase ratio, antagonist mode, 18 h
# Summary of the method: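 TR-UAS-bla GripTite HEK293 cells in 2% charcoal/dextran FBS medium; compounds 0.59 nM to 92 uM with T3 at 0.4nM final, 18 h at 37 C. Beta-lactamase read by CCF4 fluorescence (460/530 nm); Hill fits gave IC50 and efficacy.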
# [3] = target: Voltage-gated inwardly rectifying potassium channel KCNH2 (Homo sapiens) (UniProt Q12809); experiment: qHTS Assay for Small Molecule Inhibitors of the Human hERG Channel Activity (AID 588834);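 note: top concentration of the series differs between compounds; lower thallium flux fluorescence means stronger hERG block; nearly all actives have a fitted effect of over 50% in size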
# Summary of the method: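 In hERG-transduced U2OS cells, dye-loaded for 1 hr at room temperature in dark, test compounds incubated 10 min at 37 °C before thallium stimulation. AC50 values derived by Hill modelling of concentration-response.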
# [4] = S16 Schwann cell viability assay (CellTiter-Glo assay) (AID 624031);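 note: cellular ATP luminescence as a viability measure; series mostly up to about 58 µM; nearly all actives have a fitted effect of over 70% in size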
# Summary of the method: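 CellTiter-Glo ATP luminescence counter-screen in untransfected S16 rat Schwann cells, 24h compound exposure at 37 degree Celsius after overnight seeding (500-750 cells/well); response scaled between cell-free wells and DMSO (0% activity), curves classed by r2 and magnitude.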
# [5] = S16 Schwann cell PMP22 intronic element firefly luciferase assay (AID 624032); note: nearly all actives have a fitted effect of over 30% in size; note: potency is the fitted concentration of half-maximal effect
# Summary of the method: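 Rat S16 Schwann cells stably carrying firefly luciferase driven by a PMP22 intronic element, in 10% FBS, treated 24 h at 37 C. ONE-Glo luminescence normalized to PTC124 control and DMSO (0%); curves classed by r2, magnitude and activity.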
# [6] = S16 Schwann cell PMP22 intronic element beta-lactamase assay (AID 624044; calls by dose curve; note: nearly all actives have a fitted effect of over 15% in size)
# Summary of the method: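 Beta-lactamase reporter under a PMP22 intronic regulatory element in stable S16 rat Schwann cells; 24 h compound exposure. 460 nm blue signal normalized between DMSO (0%) and potassium clavulanate, with 535 nm FRET tracking viability; curves classed by r2 and response.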
# [7] = target: Glutaminase kidney isoform, mitochondrial (Homo sapiens) (UniProt O94925); experiment: qHTS for Inhibitors of Glutaminase (GLS): LOPAC Validation (AID 624146);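 note: glutamate product detected by oxidase and peroxidase coupled Amplex red fluorescence gain; series mostly up to about 46 µM; nearly all actives have a fitted effect of over 60% in size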
# Description: Glutaminase (GLS) catalyzes the hydrolysis of glutamine into glutamate and ammonia. It plays a critical role in glutaminolysis, which is an important energy source for proliferating cells. It was shown that c-Myc, an oncogenic transcription factor known to regulate microRNAs and to stimulate cell proliferation, increases glutamine metabolism by stimulating the expression of GLS via direct suppression of miR23a and miR23b.
# GLS is also thought to play a pathogenic role on HAD using a human HIV-1 infected macrophage system. […] GLS inhibition limits glutamate release and provides neuroprotection against HIV-1 infected macrophages.
# The overall goal of this project is to identify small molecule inhibitors of GLS through quantitative high throughput screening (qHTS) of the MLSMR. A validated potent and selective inhibitor can be used as a tool molecule to further study the pharmacology of its target as well as explore its potential therapeutic application in cancer and inflammatory neurological disorders, such as HIV1-associated dementia (HAD) and multiple sclerosis.
# NIH Chemical Genomics Center [NCGC] […]
# Three 3 uL of hKGA is dispensed into black well 1536-well plates in 45 mM KH2PO4 (pH 8.2), 0.02% Tween-20. […] Plate is centrifuged for 25 sec before an initial fluorescence read is obtained on the ViewLux, after 30 min of RT incubation, the final read is taken on the ViewLux.
# [8] = target: Glucagon-like peptide 1 receptor (Homo sapiens) (UniProt P43220); experiment: qHTS of GLP-1 Receptor Agonists: LOPAC Validation (AID 624148);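 note: higher luminescence signal means agonism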
# Summary of the method: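 HEK293 cells stably co-expressing GLP-1R and a cAMP-responsive luciferase reporter, plated 12 hours before compound, then incubated 4-6 hr at 37 deg C. Luminescence read 12 min after detection reagent.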
# [9] = qHTS of Nrf2 Activators: LOPAC Validation (AID 624149)
# Summary of the method: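 Cells (AREc32_Fluc) are plated at 1000 per well in OPTI-MEM containing 5% FBS and left overnight. Compounds are pinned in and incubated 24 hr at 37 deg C, and firefly luciferase is detected with Steady-Glo.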
# [10] = HTS Assay for Allosteric Antagonists of the Human D2 Dopamine Receptor: Hit Validation in HTRF (AID 624455);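 note: stable D1 dopamine receptor cell line scored for blocking the D1 response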
# Summary of the method: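 Inhibition of the D1-mediated response is measured by HTRF in cells that stably express the D1 dopamine receptor. Compounds reaching this step are hits from calcium-flux antagonism testing at EC80 dopamine in inducible Hek293 Trex D2 cells.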
# Luciferin 4-monooxygenase (Photinus pyralis), sequence (P08659 whole entry, looked up): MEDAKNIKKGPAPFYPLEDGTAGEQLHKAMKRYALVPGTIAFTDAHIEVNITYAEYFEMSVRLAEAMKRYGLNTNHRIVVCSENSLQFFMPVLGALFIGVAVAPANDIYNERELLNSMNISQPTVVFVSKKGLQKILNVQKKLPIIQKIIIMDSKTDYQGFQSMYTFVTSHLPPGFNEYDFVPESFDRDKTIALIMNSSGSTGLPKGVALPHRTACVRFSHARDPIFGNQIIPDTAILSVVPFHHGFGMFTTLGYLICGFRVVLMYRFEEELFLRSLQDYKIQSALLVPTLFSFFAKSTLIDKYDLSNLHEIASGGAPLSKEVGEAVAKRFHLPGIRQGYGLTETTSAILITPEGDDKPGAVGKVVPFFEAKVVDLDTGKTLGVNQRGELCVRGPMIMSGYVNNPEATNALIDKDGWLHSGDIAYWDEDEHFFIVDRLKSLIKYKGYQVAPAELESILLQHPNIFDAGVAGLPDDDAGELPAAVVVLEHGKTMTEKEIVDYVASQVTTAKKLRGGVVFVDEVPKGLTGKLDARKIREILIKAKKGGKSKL
# Thyroid hormone receptor beta (Homo sapiens), sequence (P10828 whole entry, looked up): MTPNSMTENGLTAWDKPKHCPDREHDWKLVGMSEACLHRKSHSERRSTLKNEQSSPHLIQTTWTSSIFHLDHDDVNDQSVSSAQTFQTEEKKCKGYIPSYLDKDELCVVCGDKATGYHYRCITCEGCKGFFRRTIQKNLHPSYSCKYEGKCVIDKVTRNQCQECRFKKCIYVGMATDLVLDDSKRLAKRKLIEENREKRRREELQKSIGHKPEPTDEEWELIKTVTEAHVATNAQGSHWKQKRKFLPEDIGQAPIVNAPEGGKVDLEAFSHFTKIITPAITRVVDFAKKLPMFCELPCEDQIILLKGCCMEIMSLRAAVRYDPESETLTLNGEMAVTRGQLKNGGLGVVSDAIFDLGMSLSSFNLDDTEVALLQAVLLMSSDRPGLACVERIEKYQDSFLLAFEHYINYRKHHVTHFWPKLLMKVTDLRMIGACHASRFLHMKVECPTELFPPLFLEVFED
# Voltage-gated inwardly rectifying potassium channel KCNH2 (Homo sapiens), sequence (Q12809 whole entry, looked up): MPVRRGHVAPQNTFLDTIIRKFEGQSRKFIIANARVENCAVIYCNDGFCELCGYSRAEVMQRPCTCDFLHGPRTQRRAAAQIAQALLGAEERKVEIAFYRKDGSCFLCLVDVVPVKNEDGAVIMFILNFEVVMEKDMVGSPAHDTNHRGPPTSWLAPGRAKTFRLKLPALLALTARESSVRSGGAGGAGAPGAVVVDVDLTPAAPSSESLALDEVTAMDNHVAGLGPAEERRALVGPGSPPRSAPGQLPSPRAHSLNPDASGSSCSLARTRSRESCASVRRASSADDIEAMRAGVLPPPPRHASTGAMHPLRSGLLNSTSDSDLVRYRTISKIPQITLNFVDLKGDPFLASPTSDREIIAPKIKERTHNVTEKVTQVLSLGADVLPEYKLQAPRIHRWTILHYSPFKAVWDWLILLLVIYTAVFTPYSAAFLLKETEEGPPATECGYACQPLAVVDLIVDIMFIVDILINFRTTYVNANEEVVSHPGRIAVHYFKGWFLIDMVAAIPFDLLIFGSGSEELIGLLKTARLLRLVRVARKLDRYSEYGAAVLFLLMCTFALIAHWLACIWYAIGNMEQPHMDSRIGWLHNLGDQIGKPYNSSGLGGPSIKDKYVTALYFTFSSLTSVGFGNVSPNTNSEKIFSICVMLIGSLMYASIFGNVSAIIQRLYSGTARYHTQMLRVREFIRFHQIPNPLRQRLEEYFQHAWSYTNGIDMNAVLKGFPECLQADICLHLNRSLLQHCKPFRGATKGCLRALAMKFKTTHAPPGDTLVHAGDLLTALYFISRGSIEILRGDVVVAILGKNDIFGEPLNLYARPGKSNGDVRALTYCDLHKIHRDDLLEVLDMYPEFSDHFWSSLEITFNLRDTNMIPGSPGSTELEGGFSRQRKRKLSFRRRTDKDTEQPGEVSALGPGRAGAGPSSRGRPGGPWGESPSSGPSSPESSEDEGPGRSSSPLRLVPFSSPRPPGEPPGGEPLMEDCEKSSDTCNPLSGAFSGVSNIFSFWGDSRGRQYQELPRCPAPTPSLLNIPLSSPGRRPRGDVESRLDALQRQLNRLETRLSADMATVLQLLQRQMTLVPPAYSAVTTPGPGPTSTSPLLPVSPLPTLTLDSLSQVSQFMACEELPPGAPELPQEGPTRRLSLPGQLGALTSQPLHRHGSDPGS
# Glucagon-like peptide 1 receptor (Homo sapiens), sequence (P43220 whole entry, looked up): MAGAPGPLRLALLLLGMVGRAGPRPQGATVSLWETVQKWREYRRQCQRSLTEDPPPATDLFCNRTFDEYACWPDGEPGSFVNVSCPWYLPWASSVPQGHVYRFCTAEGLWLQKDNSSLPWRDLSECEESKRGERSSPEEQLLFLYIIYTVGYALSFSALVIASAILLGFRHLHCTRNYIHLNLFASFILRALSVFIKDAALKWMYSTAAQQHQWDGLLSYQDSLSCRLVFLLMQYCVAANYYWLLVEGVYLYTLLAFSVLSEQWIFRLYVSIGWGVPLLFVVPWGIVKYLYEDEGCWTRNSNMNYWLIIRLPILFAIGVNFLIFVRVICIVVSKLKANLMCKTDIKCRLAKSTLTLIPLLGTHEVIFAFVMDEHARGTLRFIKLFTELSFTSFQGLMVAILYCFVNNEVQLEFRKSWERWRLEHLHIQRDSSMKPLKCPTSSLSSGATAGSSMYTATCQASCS
# Glutaminase kidney isoform, mitochondrial (Homo sapiens), sequence (O94925 whole entry, looked up, canonical isoform): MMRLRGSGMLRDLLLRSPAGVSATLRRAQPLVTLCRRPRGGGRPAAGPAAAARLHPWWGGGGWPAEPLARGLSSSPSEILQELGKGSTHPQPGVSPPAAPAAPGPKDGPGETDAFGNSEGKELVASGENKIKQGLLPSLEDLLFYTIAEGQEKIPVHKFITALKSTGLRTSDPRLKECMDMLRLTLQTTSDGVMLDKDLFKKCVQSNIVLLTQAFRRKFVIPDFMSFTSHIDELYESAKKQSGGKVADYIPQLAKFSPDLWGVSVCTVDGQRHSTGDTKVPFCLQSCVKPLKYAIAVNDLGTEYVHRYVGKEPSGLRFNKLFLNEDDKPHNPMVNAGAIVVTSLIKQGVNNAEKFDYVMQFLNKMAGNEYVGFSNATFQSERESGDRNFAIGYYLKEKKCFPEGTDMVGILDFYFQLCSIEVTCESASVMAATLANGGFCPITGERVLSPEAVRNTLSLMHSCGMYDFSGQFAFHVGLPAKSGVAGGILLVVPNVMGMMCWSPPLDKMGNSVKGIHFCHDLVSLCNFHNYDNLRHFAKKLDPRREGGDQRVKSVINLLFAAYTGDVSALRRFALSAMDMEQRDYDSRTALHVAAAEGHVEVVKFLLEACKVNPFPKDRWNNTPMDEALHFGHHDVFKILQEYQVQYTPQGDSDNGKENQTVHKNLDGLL
structure (smiles),measurement,setting,value
N[C@@H](C(=O)N[C@H]1C(=O)N2C(C(=O)O)=C(Cl)CC[C@H]12)c1ccccc1,Potency,[1],inactive
CCN(CC)CCOC(=O)c1ccc(N)cc1Cl,Potency,[1],inactive
CC(=O)S[C@@H]1CC2=CC(=O)CC[C@]2(C)[C@H]2CC[C@@]3(C)[C@@H](CC[C@@]34CCC(=O)O4)[C@H]12,Potency,[2],28200 nM (active)
CN(C)CCOc1ccccc1Cc1ccccc1 (tested in a mixture with another compound),Potency,[1],inactive
Cc1c(O)cc2c(c1C)O[C@](C)(CCC[C@H](C)CCC[C@H](C)CCCC(C)C)CC2,Potency,[1],inactive
O=C(O)CC(O)(CC(=O)O)C(=O)O,outcome,[3],inactive
same,Potency,[1],inactive
CCOC(=O)[C@H](CCc1ccccc1)N[C@H]1CCCN2CCC[C@@H](C(=O)O)N2C1=O,Potency,[1],inactive
CS(=O)(=O)Nc1cc2occ(NC=O)c(=O)c2cc1Oc1ccccc1,Potency,[1],inactive
CCC(C)C(C(=O)OCC[N+](C)(CC)CC)c1ccccc1 (stereo unspecified),Potency,[1],inactive
CN1CCN(C2=Nc3ccccc3Cc3ccccc32)CC1,Potency,[1],inactive
CNC[C@@H]1CC[C@@H](N)[C@@H](O[C@H]2[C@H](O)[C@@H](O[C@H]3OC[C@](C)(O)[C@H](NC)[C@H]3O)[C@H](N)C[C@@H]2N)O1,Potency,[1],inactive
CC(CN(C)C)CN1c2ccccc2S(=O)(=O)c2ccccc21 (stereo unspecified),Potency,[1],inactive
CCCCCCCCCC(=O)O,activity change % (negative = inhibition),[2],17.7%
same,outcome,[3],inactive
same,Potency,[1],inactive
C[C@H](/C=C/[C@H](C)C(C)(C)O)[C@H]1CC[C@H]2/C(=C/C=C3C[C@@H](O)C[C@H](O)C3)CCC[C@]12C,Potency,[1],inactive
CCC(C)(C)OC(=O)N[C@@H](Cc1c[nH]c2ccccc12)C(=O)N[C@@H](CCSC)C(=O)N[C@@H](CC(=O)O)C(=O)N[C@@H](Cc1ccccc1)C(N)=O,Potency,[1],inactive
O=C(Cn1cnnn1)N[C@@H]1C(=O)N2C(C(=O)O)=C(CSc3nncs3)CS[C@H]12,Potency,[1],inactive
NCCCC(=O)O,outcome,[3],inactive
same,Potency,[1],inactive
same,Potency,[4],inactive
same,Potency,[5],inactive
same,outcome,[6],inactive
same,outcome,[7],inactive
same,outcome,[8],inactive
same,outcome,[9],inactive
same,outcome,[10],inactive
CN(C)Cc1ccccc1,activity change % (negative = inhibition),[2],-0.727%
same,outcome,[3],inactive
same,Potency,[1],inactive
CCOC(=O)Cc1cccc(-c2cc(CCCCCCc3ccc(O[C@H]4O[C@H](COC(C)=O)[C@@H](OC(C)=O)[C@H](OC(C)=O)[C@@H]4OC(C)=O)c(-c4cccc(CC(=O)OCC)c4)c3)ccc2O[C@H]2O[C@H](COC(C)=O)[C@@H](OC(C)=O)[C@H](OC(C)=O)[C@@H]2OC(C)=O)c1,Potency,[1],inactive
CCCC1([C@H](O)C/C=C/[C@H]2[C@H](O)CC(=O)[C@@H]2CCCCCCC(=O)OC)CCC1,Potency,[1],inactive
CN[C@@H]1CCc2[nH]c3ccc(C(N)=O)cc3c2C1,Potency,[1],inactive
CC1(S(=O)(=O)O)CC(=O)c2ccccc2C1=O (stereo unspecified),Potency,[1],inactive
COC(C)=O,activity change % (negative = inhibition),[2],-1.11%
same,outcome,[3],inactive
same,Potency,[1],inactive
O=S(O)CO,Potency,[1],inactive
CCCOc1ccc2nc(NC(=O)OC)sc2c1,outcome,[3],inactive
same,Potency,[1],1140 nM (active)
same,Potency,[4],inactive
same,Potency,[5],inactive
same,outcome,[6],inactive
COc1ccc(CNCC(O)COc2ccc3[nH]c(=O)ccc3c2)cc1OC (stereo unspecified),Potency,[1],inactive
COc1ccc(C2NC(=S)N3C(c4ccc(OC)c(OC)c4)NC(=S)N23)cc1OC (stereo unspecified),Potency,[1],inactive
C=Cc1ccccc1,outcome,[3],inactive
same,Potency,[1],inactive
c1ccc2c(CCC3CCNCC3)c[nH]c2c1,Potency,[1],inactive
C=CCNC1=C2C[C@@H](C)C[C@H](OC)[C@H](O)[C@@H](C)/C=C(\C)[C@H](OC(N)=O)[C@@H](OC)/C=C\C=C(/C)C(=O)NC(=CC1=O)C2=O,Potency,[5],72.1 nM (active)
same,outcome,[6],inactive
CN[C@H]1CC[C@@H](c2ccc(Cl)c(Cl)c2)c2ccccc21,outcome,[6],inactive
same,outcome,[7],inactive
same,outcome,[8],inactive
same,outcome,[9],inactive
same,outcome,[10],inactive
